In the library only some 8.8% were active in any assay of this set; here they are far more common.
ALDH1A1 inh = blocks purified human ALDH1A1 activity; Potency, µM (titrated, usually from 75.3 µM), for the others: at the highest dose activity, negative = inhibition, usual class: inhibitors; actives 7.3% (n = 220,000); Purified ALDH1A1, NADH fluorescence, propionaldehyde substrate; AID 1030; P00352;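 further: plate controls were no enzyme wells and a reference inhibitor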
Target sequence (P00352 whole entry, looked up): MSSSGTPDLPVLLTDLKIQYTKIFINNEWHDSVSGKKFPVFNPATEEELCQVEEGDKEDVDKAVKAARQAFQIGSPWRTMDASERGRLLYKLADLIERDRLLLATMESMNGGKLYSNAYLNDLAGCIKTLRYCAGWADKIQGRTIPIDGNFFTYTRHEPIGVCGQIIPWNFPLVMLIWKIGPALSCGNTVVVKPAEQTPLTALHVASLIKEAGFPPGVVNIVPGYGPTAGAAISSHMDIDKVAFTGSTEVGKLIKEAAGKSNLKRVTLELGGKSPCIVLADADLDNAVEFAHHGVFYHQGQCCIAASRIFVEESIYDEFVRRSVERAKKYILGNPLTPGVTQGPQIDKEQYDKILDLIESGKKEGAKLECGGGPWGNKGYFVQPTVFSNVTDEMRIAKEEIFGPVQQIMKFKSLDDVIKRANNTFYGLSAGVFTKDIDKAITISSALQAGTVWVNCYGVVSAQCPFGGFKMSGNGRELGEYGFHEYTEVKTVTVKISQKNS
HPGD block = inhibitors of human 15-hydroxyprostaglandin dehydrogenase (HPGD); actives 4.3% (n = 150,000); Potency, µM, inactives show top-dose activity change, negative = inhibition, hits mostly inhibitors; purified HPGD, NADH fluorescence kinetic, PGE2 substrate; P15428; further: on the % scale 0 is the no-effect control and ±100 the full control effect
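NADH formation kinetics: reaction with 30 uM PGE2 and 1 mM NAD+ (final), 20 nM enzyme, Tris-HCl pH 8 with Tween 20, after 15 min compound preincubation at room temperature. Fluorescence change, last versus first of five reads.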
HttQ103 aggreg = mutant huntingtin aggregation inhibition. PC12 HttQ103-GFP aggregates, Acumen cytometry, 40 h. Potency, µM (highest dose often 46.1 µM), without a hit: at the highest dose activity change, negative = inhibition, most hits filed as inhibitors. actives 1.1% (n = 220,000). AID 1688; active means well fitted curve in the direction sought with a large enough effect; inconclusive means small, poorly fitted or top-dose-only effect, or another doubt; inactive means no such curve, though single readings can be large; an effect the other way counts as inactive or inconclusive; further: on the % scale 0 is the no-effect control and ±100 the full control effect; nearly all actives have a fitted effect of over 60% in size
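Compounds (qHTS titration) were added to PC12 cells expressing an ecdysone-driven HTT exon 1 Q103–GFP fusion after induction with 100 nM tebufenozide. Aggregate formation was measured as GFP objects in cell lysates.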
HTT cytoprotect = cytoprotection in Huntington HTT-Q103 PC12 cell model | Potency, µM (series often up to 56.4 µM), for the others: cytoprotection (ATP increase), actives largely listed as activators | PC12 HTT-Q103 induced, cytoprotection, ATP luminescence, 40 h | AID 1471 | actives 0.14% (n = 230,000); active means well fitted curve in the direction sought with a large enough effect; inconclusive means small, poorly fitted or top-dose-only effect, or another doubt; inactive means no such curve, though single readings can be large; an effect the other way counts as inactive or inconclusive; further: % of control where 0% means no effect; nearly all actives have a fitted effect of over 45% in size
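Cells were plated at 1500 per well in phenol red-free DMEM with 5% equine and 5% calf serum. Tebufenozide (100 nM final) and compounds were added, then ATPlite reagent, and luminescence was read.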
Lamin A splicing = LMNA splicing modulation; HeLa LMNA splicing GFP/RFP minigene ratio, 48 h; Potency, µM (highest dose often 46.1 µM), inactives show at the top dose ratio change, negative = inhibition, actives largely listed as inhibitors; actives 0.01% (n = 200,000); active means well fitted inhibition curve with a large enough effect in the signal ratio, with a control signal flat, not every such curve was filed as active; inconclusive means small, poorly fitted or top-dose-only effect, or effect the other way, or a change in a side signal; the % refers to the signal ratio; further: on the % scale 0 is the no-effect control and ±100 the full control effect
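Read-out is the ratio of GFP to DsRed2 object intensity, acquired by 488 nm laser-scanning cytometry on HeLa lamin A-EGFP minigene reporter cells. Compound incubation 48 hrs at 37 °C in Opti-MEM with 2% FBS; DMSO 0.5% final.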
The depositor's hits bear a star; ? = inconclusive; . = no result shown; [ ] = remark or other dose. Unless noted, the call rests on the fitted dose curve; in most records, active means well fitted inhibition curve with a large enough effect (not every such curve was filed as active); inconclusive means small, poorly fitted or top-dose-only effect, or another doubt; inactive means no such curve, though single readings can be large or run the other way. Potency means the concentration at half of the fitted maximal effect.

SMILES	ALDH1A1 inh	HPGD block	HttQ103 aggreg	HTT cytoprotect	Lamin A splicing
CCOC(=O)c1c(NC(=O)CSc2ccccc2C(=O)O)sc(C)c1C	2%	.	-9%[9.22 µM]	-8%[10 µM]	.
CC1CCCN(C(=O)CSc2nnc(-c3cccnc3)n2C2CCCCC2)C1 (stereo not given)	-10%	?	6%	-3%[10 µM]	-10%
Cc1ccc(C)c(S(=O)(=O)N2CCN(C(C(=O)Nc3ccc(F)cc3)c3ccccc3)CC2)c1 (stereo not given)	11µM*	-13%	-26%	-5%[10 µM]	-13%
COc1ccc(NC(=O)/C(=C\c2ccc(OS(=O)(=O)c3ccc(C)cc3)cc2)NC(=O)c2ccccc2)cc1	1µM*	-15%	0%	-20%	0%
N=c1ccn(Cc2ccc(Cl)cc2)cc1	25µM*	-12%	6.3µM*	-83%[0.074 µM]	?
O=C(CSc1nnc(-c2ccc(Br)o2)n1Cc1ccccc1)c1ccccc1F	?	32µM*	-1%	-4%[1.9 µM]	3%
Cc1nn(-c2nc3ccccc3s2)c(C)c1Oc1ccccc1O	5%	?	-13%	21%[10 µM]	?
CC(C)(C)OC(=O)N/N=C/c1ccc(N2CCOCC2)s1	-16%	-20%	1%	24%[10 µM]	?
NC(CO)(CO)CO	6%	-2%	-14%	-52%	?
O=C(CN1CCCCC1)NCCNc1ccc(C(F)(F)F)cc1[N+](=O)[O-]	-4%	-6%	9%	15%[10 µM]	-6%
Cc1nn(CC(=O)NCc2cccc(F)c2)c(=O)c2c(C)n(-c3ccc(Cl)cc3)nc12	.	.	.	.	-11%[46 µM]
CCOC(=O)CNC(=O)c1ccc(Br)s1	.	.	-16%[9.22 µM]	21%[10 µM]	.
COCCNc1ncnc2ccc(-c3cccc(OC)c3)cc12	?	.	.	-167%	?
CC(=O)NC1=NC(=O)/C(=C/c2cn(C(C)=O)nc2-c2ccccc2)S1	10µM*	.	?	1%	?
COc1ccccc1CNC(=O)c1c(-c2ccccc2)nn(-c2ccccc2)c1C	4µM*	-15%	-24%	-1%	-20%
CCc1ccc(CCC(=O)Nc2nccs2)o1	18µM*	-28%	2%	-8%	5%
COC(=O)c1c[nH]n2c(=O)c(Cc3ccc(F)cc3Cl)c(C)nc12	?	?	18µM*	-10%[0.074 µM]	?
O=C(c1cc(F)c(F)cc1Cl)N1CCOCC1	10%	-17%	-11%	-4%[10 µM]	1%
O=C(c1cc(-c2ccc(Cl)cc2Cl)on1)N1CCN(C(=O)c2ccco2)CC1	2.8µM*	10µM*	19%	15%	4%
Cc1cc(/C=C(\C#N)C(=O)NCc2cccs2)c(C)[nH]1	?	.	-10%[9.22 µM]	-21%[10 µM]	.
CC1CCCN(S(=O)(=O)c2ccc(NC(=O)CN3CCN(C)CC3)cc2)C1 (stereo not given)	?	-7%	-4%	4%	12%
C=CCn1c(CCNC(=O)c2cccs2)nnc1SCC(=O)c1ccc(Cl)cc1	-5%	-20%	-10%	18%	6%
O=C(O)CCC(=O)CCC(=O)c1ccc(Cl)cc1	-1%	-17%	0%[9.22 µM]	-3%	7%
COc1cc(/C=C(\C#N)C(=O)c2c(C)[nH]c3ccccc23)cc(OC)c1OC	8.9µM*	.	0%	18%[10 µM]	-11%
Cc1cccc(C)c1NC(=O)c1sc(-n2nc(C)c(Cc3ccc4c(c3)OCO4)c2C)nc1C	.	.	.	.	-4%[46 µM]
SMILES	ALDH1A1 inh	HPGD block	HttQ103 aggreg	HTT cytoprotect	Lamin A splicing
CCC(=S)/C=C1\Sc2ccc3ccccc3c2N1CCCS(=O)(=O)O	-3%	32µM*	10%	27%	16%
O=C1CC(=O)CC(c2ccccc2)C1	8%	.	0%	-12%	21%[46 µM]
Cc1ccc2cc(CN(CCN3CCOCC3)Cc3nnnn3Cc3ccco3)c(=O)[nH]c2c1C	5µM*	-5%	16%	-15%[10 µM]	-2%
CC(=O)c1ccccc1[N+](=O)[O-]	-6%	-5%	.	23%	.
O=c1ccc2cc3c([nH]c4ccc(Br)cc43)oc-2c1O	7.9µM*	16µM*	0%	0%[10 µM]	-3%
Cc1cccc(C2NC(c3cccc(C)c3)C([N+](=O)[O-])C(C)(C)C2[N+](=O)[O-])c1 (stereo not given)	15%	-3%	-6%	-10%[10 µM]	?
O=S(=O)(N/N=C/c1ccc(N2CCOCC2)cc1)c1ccc(Br)cc1	?	.	-5%	-22%	.
